{
  "source": "PubChem BioAssay (Tox21)",
  "note": "Results filed as inconclusive are left out. A number with no mark means an inactive call. Active and inactive are the calls of the source. The call rests on the fitted dose curve. On the % scale 0 is the no-effect control and ±100 the full control effect; potency means the concentration at half of the fitted maximal effect.",
  "data": [
    {"target": "Progesterone receptor (Homo sapiens) (UniProt P06401)", "sequence (P06401 whole entry, looked up)": "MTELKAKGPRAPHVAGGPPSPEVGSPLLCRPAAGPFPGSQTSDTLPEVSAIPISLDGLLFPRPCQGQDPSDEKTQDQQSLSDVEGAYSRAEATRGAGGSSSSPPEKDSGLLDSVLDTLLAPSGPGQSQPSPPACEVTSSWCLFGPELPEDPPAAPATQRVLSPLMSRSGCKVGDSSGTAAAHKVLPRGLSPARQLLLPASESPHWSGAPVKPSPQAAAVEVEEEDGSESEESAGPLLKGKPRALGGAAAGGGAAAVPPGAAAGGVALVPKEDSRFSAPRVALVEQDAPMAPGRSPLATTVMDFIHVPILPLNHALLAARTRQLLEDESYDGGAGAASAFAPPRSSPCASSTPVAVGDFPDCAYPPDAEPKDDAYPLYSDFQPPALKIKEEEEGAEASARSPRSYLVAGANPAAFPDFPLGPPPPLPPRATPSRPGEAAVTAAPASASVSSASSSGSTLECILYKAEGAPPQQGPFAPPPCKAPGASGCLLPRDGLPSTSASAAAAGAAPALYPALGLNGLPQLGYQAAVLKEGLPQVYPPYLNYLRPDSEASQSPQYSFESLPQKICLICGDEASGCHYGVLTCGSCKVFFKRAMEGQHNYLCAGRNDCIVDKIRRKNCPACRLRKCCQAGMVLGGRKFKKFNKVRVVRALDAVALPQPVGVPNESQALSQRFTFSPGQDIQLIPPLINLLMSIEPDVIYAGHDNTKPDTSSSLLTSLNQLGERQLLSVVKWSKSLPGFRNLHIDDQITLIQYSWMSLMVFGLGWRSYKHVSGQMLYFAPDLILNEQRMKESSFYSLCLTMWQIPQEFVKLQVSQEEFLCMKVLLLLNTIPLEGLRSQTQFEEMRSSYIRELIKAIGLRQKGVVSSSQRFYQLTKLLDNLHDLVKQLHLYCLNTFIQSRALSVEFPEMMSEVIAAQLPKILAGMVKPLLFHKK", "assay": "qHTS assay to identify small molecule agonists of the progesterone receptor (PR) signaling pathway (AID 1346784); further: nearly all actives have a fitted effect of over 30% in size", "conditions": "PR-UAS-bla HEK293T, beta-lactamase FRET ratio, 16 h; series mostly up to 92.4 µM; activation: at the top concentration", "text": "U.S. Tox21 Program National Center for Advancing Translational Sciences [NCATS] NIH Chemical Genomics Center [NCGC] U.S. Environmental Protection Agency [EPA] National Institutes of Environmental Health Sciences [NIEHS] National Toxicology Program [NTP] U.S. Food and Drug Administration [FDA] […] Endocrine disrupting chemicals (EDCs) and their interactions with steroid hormone receptors like PR causes disruption of normal endocrine function. To identify the compounds that activate PR signaling, a PR-UAS-bla GripTite cell line i.e. PR-UAS-bla HEK 293T (Invitrogen, Carlsbad, CA, USA) containing a beta-lactamase reporter gene under the control of an Upstream Activator Sequence (UAS) was used to screen Tox21 10K compound library.\nTox21 Assay Protocol Summary: PR-UAS-bla HEK 293T cells were dispensed at 3,000 cells/5 uL of assay medium containing 2% charcoal stripped FBS per well into black wall/clear-bottom 1536-well plates using a Multidrop Combi (ThermoFisher Scientific, Waltham, MA) dispenser. After the assay plates were incubated at a 37C and 5% CO2 for 6hr, 23 nL of compounds dissolved in DMSO, positive controls or DMSO only was transferred to the assay plate by a Pintool station (Kalypsys, San Diego, CA). The plates were incubated at 37C and 5% CO2 for 16hr. Then 1 uL of LiveBLAzer B/G FRET substrate was added using a BioRAPTR FRD (Flying Reagent Dispenser, Aurora Discovery, San Diego, CA). After the plates were incubated at room temperature for 2 hours, fluorescence intensity was measured by an Envision plate reader (PerkinElmer, Shelton, CT).", "values": [
      {"smiles": "O=C(O)[C@H](O)c1ccccc1", "activation": "4.26% [at 42.5 µM]"},
      {"smiles": "CCCCCCCCCOC(=O)CCCCC(=O)OCCCCCCC", "activation": "0.379%"},
      {"smiles": "CC(=O)Nc1ccc(OC(=O)c2ccccc2OC(C)=O)cc1", "activation": "4.51% [at 42.5 µM]"},
      {"smiles": "CCCSSCCC", "activation": "-0.268%"},
      {"smiles": "CC1OCCC1=O", "note": "(stereo not given)", "activation": "-0.199%"},
      {"smiles": "CC(=O)O[C@H]1C[C@@H]2CC[C@@]1(C)C2(C)C", "activation": "-2.13%"},
      {"smiles": "O=C(CCCl)NCCc1ccccc1", "activation": "-0.0804% [at 42.5 µM]"},
      {"smiles": "Cn1c(=O)c2c(ncn2CCO)n(C)c1=O", "activation": "-0.0406% [at 42.5 µM]"},
      {"smiles": "CC(C)Nc1ccccc1", "activation": "0.0458%"},
      {"smiles": "CCCCCCCCCCOC(C)=O", "activation": "0.0678%"},
      {"smiles": "CCCC(=O)OC/C=C(\\C)CCC=C(C)C", "activation": "-3.16%"},
      {"smiles": "CC(C)(C)NC[C@H](O)COc1cccc2c1CCCC2=O", "activation": "-2.77% [at 42.5 µM]"},
      {"smiles": "CCC(C)OC(C)CC", "note": "(stereo not given)", "activation": "3.86%"},
      {"smiles": "CC(C)NCC(O)c1ccc2ccccc2c1", "note": "(stereo not given)", "activation": "-3.34% [at 42.5 µM]"},
      {"smiles": "ONc1ccccc1", "activation": "1.39%"},
      {"smiles": "Cc1c(C(=O)c2c[nH]n(C)c2=O)ccc(S(C)(=O)=O)c1C1=NOCC1", "activation": "1.04% [at 42.5 µM]"},
      {"smiles": "OCC1CCC(CO)CC1", "note": "(stereo not given)", "activation": "-0.551%"},
      {"smiles": "CCc1occc(=O)c1O", "activation": "-0.347%"},
      {"smiles": "CC(=O)c1cc(C)oc1C", "activation": "0.546%"},
      {"smiles": "CN(C)CCCCl", "activation": "-2.12%"},
      {"smiles": "NCc1ccc(S(N)(=O)=O)cc1", "activation": "0.0812% [at 42.5 µM]"},
      {"smiles": "COCCc1ccccn1", "activation": "0.35% [at 42.5 µM]"},
      {"smiles": "CC(C)(CO)C(O)C(=O)NCCCO", "note": "(stereo not given)", "activation": "0.383%"},
      {"smiles": "CC(=O)CCc1ccc(OC(C)=O)cc1", "activation": "-0.0569%"},
      {"smiles": "COc1ccc(CCO)cc1", "activation": "-4.39%"},
      {"smiles": "Cc1cccc(Cl)c1", "activation": "0.0513%"},
      {"smiles": "CCO[Si](CC)(OCC)OCC", "activation": "4.09%"},
      {"smiles": "CCCCCC(C)O", "note": "(stereo not given)", "activation": "0.543%"},
      {"smiles": "CCC/C=C(\\C=O)CC", "activation": "0%"},
      {"smiles": "CCOC(=O)CC1(C)OCC(C)O1", "note": "(stereo not given)", "activation": "0.797%"},
      {"smiles": "CCO", "activation": "-1.26%"},
      {"smiles": "C=CCSSCCC", "activation": "-0.488%"},
      {"smiles": "CC1=C(C(=O)O)N2C(=O)[C@@H](NC(=O)[C@H](N)c3ccccc3)[C@H]2SC1", "activation": "1.45% [at 42.5 µM]"},
      {"smiles": "O=C(O)CCCCCC(=O)O", "activation": "0.303%"},
      {"smiles": "O=C(CCCCC(=O)Nc1c(I)cc(I)c(C(=O)O)c1I)Nc1c(I)cc(I)c(C(=O)O)c1I", "activation": "0.285% [at 42.5 µM]"},
      {"smiles": "O=S(=O)(O)c1ccc2c(N=Nc3ccc(S(=O)(=O)O)c4ccccc34)c(O)c(S(=O)(=O)O)cc2c1", "activation": "2.07% [at 8.39 µM]"},
      {"smiles": "C[C@]12CCC(=O)C=C1CC[C@H]1[C@@H]3CC[C@](O)(C(=O)CO)[C@@]3(C)C[C@H](O)[C@@]12F", "Potency": "1680 nM (active)"},
      {"smiles": "C=C(C)[C@@H]1CC=C(C)C(=O)C1", "activation": "-0.628%"},
      {"smiles": "O=C[O][Al]([O]C=O)[O]C=O", "activation": "-0.899%"},
      {"smiles": "OC[C@H]1O[C@@H](O[C@@H]2[C@@H](CO)O[C@](O)(CO)[C@H]2O)[C@H](O)[C@@H](O)[C@H]1O", "activation": "3.5% [at 42.5 µM]"}
    ]}
  ]
}
